Consider 17 compounds from PubChem BioAssay (EPA / NIEHS).

Inconclusive results are not listed. Activity calls are given as the source filed them. How the source made its calls: active means hit-call score of the fitted dose curve at least 0.9, where 1 is the maximum; inconclusive means response in the unintended direction; inactive means score below 0.9.

Read-out in the test: organic anion transporter (SLCO1B1), SLCO1B1 (gene 10599)
The experiment in a line: CLD_SLCO1B1_48hr: CellzDirect (CLD) Gene Expression Assay for organic anion transporter (SLCO1B1) at 48 hours (AID 2283707). The protocol: CLD_48hr is a cell-based, multiplexed-readout assay that uses hepatocyte, a human liver primary cell, with measurements taken at 48 hours after chemical dosing in a 96-well plate.CLD_SLCO1B1_48hr is one of 16 assay component(s) measured or calculated from the CLD_48hr assay. It is designed to make measurements of mRNA induction, a form of inducible reporter, as detected with chemiluminescence signals by Quantitative Nuclease Protection Assay (qNPA) technology.Data from the assay component CLD_SLCO1B1_48hr was analyzed at the endpoint, CLD_SLCO1B1_48hr, in the positive analysis fitting direction relative to DMSO as the negative control and baseline of activity. Using a type of inducible reporter, gain-of-signal activity can be used to understand changes in the reporter gene as they relate to the gene SLCO1B1. Furthermore, this assay endpoint can be referred to as a primary readout. To generalize the intended target to other relatable targets, this assay endpoint is annotated to the transporter intended target family, where subfamily is organic anion transporter.
Human hepatocyte cultures were treated daily for two consecutive days with fresh dosing solutions containing appropriate concentrations of the 320 ToxCast chemicals (chemical identities were blinded to CellzDirect and other ToxCast collaborators), vehicle control (0.2% DMSO), and positive control inducers as summarized in Table 1. Due to the large number of treatment groups and chemicals examined, the ToxCast chemicals were divided into two groups (spanning two independent cultures of hepatocytes from separate donor preparations (Hu778: ToxCast plates 1 and 2; Hu776: ToxCast plates 3 and 4). Each preparation of human hepatocyte cultures was treated with respective vehicle control, medium only control, set of six positive controls/reference chemicals for the five hepatic receptor pathways, and a subset of eight of the ToxCast chemicals (indoxacarb, pyrithiobac-sodium, norflurazon, cyhalofop-butyl, methomyl, thiram, acetochlor, and propiconazole). These replicate data, coupled with internal replicates designed within the blinded ToxCast chemical library, provided additional data to evaluate interindividual differences between hepatocyte preparations and their potential impact on chemical profiles.Cell morphology and integrity were evaluated using phase-contrast microscopy as an indicator of hepatocyte cell health (Tyson & Green, 1987). Cultures for each treatment group (i.e., media, vehicle [0.2% DMSO], positive control inducers [multiple concentrations], and the ToxCast chemicals [multiple concentrations]) were observed and cell morphology was assessed relative to vehicle control cultures at each harvest time point (0, 6, 24, or 48 h). […] Images were evaluated at the conclusion of the study to assess changes in cell integrity and account for the effects of chemical exposure on uncharacteristic changes in concentration-dependent gene expression profiles. The results from these determinations of apparent cytotoxicity were annotated (yes/no) alongside the corresponding qNPA data for reference.At the conclusion of each treatment period, hepatocyte cultures (96-well) were washed with 1 volume of HBSS, lysed by addition of 25 ul ArrayPlate lysis buffer (HTG, Tucson, AZ), and 70 ul/well of Denaturation Oil, denatured by incubation at 95C for 10 min, and frozen at approximately -70C until analysis by nuclease protection assay (qNPA) (Roberts et al., 2007). For qNPA analysis, cell lysates were thawed at 50C for approximately 30 min, qNPA probes were added, and samples were incubated at 95C for 10 min to begin the detection process by denaturing the target RNA, dissociating the duplexes and secondary structure hybridization. At the conclusion of the hybridization period, S1 nuclease reagent was added to each sample to digest all nonprotected nucleotides at 50C for 60-90 min. […]
In the case of `COC(=O)c1ccccc1CS(=O)(=O)NC(=O)Nc1nc(OC)cc(OC)n1`, the result was inactive.
The same measure for `CCS(=O)(=O)c1cccnc1S(=O)(=O)NC(=O)Nc1nc(OC)cc(OC)n1`: “inactive”; for `CCOc1nc(NC)nc(NC(=O)NS(=O)(=O)c2ccccc2C(=O)OC)n1`: “inactive”; for `COP(=O)(OC)OC=C(Cl)Cl`: “inactive”.
The same measure for `COP(=S)(OC)Oc1ccc([N+](=O)[O-])cc1`: “inactive”; for `CCc1ccc(C(=O)NN(C(=O)c2cc(C)cc(C)c2)C(C)(C)C)cc1`: “inactive”; for `O=S(=O)(O)C(F)(F)C(F)(F)C(F)(F)C(F)(F)C(F)(F)C(F)(F)C(F)(F)C(F)(F)F`: “inactive”.
As to `O=[N+]([O-])c1c(Cl)c(Cl)c(Cl)c(Cl)c1Cl`, the outcome was inactive.
The same measure for `O=C(O)C(F)(F)C(F)(F)C(F)(F)C(F)(F)C(F)(F)C(F)(F)C(F)(F)F`: “inactive”; for `COc1cc(OC)nc(NC(=O)NS(=O)(=O)c2cc(NC=O)ccc2C(=O)N(C)C)n1`: “inactive”; for `O=C(O)COc1ccc(Cl)cc1Cl`: “inactive”.
The same measure for `Oc1ccc(Cl)cc1Cc1ccccc1`: “inactive”; for `CC(C)OC(=O)Nc1cccc(Cl)c1`: “inactive”; for `Oc1cc(Cl)ccc1Oc1ccc(Cl)cc1Cl`: “inactive”.
The same measure for `CNC(=O)/C=C(\C)OP(=O)(OC)OC`: “inactive”; for `O=C(NC(=O)c1c(F)cccc1F)Nc1ccc(OC(F)(F)C(F)OC(F)(F)F)c(Cl)c1` (configuration not stated): “inactive”.
As for `O=C1c2ccccc2C(=O)N1SC(Cl)(Cl)Cl`, the outcome was inactive.
